# Results as given in PubChem BioAssay (NCATS).
# Values joined by “and” are separate entries in the source; they are usually repeats but may differ in a detail not shown here. Equal entries are not always repeated. Records with an inconclusive call do not appear. Where a structure was tested more than once in an assay, its records may differ in their call. Active and inactive are the calls of the source. Unless noted, calls come from the whole dose curve; as a rule, active = well fitted curve in the direction sought with a large enough effect; inconclusive = small, poorly fitted or top-dose-only effect, or another doubt; inactive = no such curve, though single readings can be large; an effect the other way counts as inactive or inconclusive.
# Experiments:
# [1] = qHTS assay for measurement of the activity of small molecule inhibitors on Zika virus induced Caspase-3 activity in human astrocytoma cells (AID 1224859)
# Summary of the method: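 Luminescent caspase-3/7 read-out (30 min reagent, room temperature) in human SNB-19 cells infected 6 h with ZIKV (2 FFU/cell) after 1 h compound pre-incubation; Data were normalised to uninfected and infected wells.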
# [2] = qHTS Screen of the MIPE 4.0 Collection Against Ewings Sarcoma (RDES) (AID 1259252); note: nearly all actives have a fitted effect of over 35% in size; note: potency is the fitted concentration of half-maximal effect
# Summary of the method: (§1)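 Here, cells in 5% FBS RPMI were exposed for two days (48 h) to compound dilutions added four hours after plating. ATP-based CellTiter-Glo luminescence measured viability, normalized to vehicle and no-cell blanks.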
# [3] = qHTS Screen of the MIPE 4.0 Collection Against Ewings Sarcoma (TC71) (AID 1259253); note: nearly all actives have a fitted effect of over 40% in size; note: potency is the fitted concentration of half-maximal effect
# Summary of the method: as §1
# [4] = qHTS Screen of the MIPE 4.0 Collection Against Ewings Sarcoma (EW8) (AID 1259255); note: nearly all actives have a fitted effect of over 35% in size; note: potency is the fitted concentration of half-maximal effect
# Summary of the method: as §1
# [5] = qHTS Screen of the MIPE 4.0 Collection Against Ewings Sarcoma (TC32) (AID 1259256); note: nearly all actives have a fitted effect of over 45% in size; note: potency is the fitted concentration of half-maximal effect
# Summary of the method: as §1
# [6] = P-glycoprotein substrates identified in KB-8-5-11 adenocarcinoma cell line, qHTS therapeutic library screen (AID 1346987); note: nearly all actives have a fitted effect of over 65% in size; note: potency is the fitted concentration of half-maximal effect
# Summary of the method: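 KB-8-5-11: colchicine-selected sub-line of KB-3-1 over-expressing P-gp; assay medium lacked colchicine. 72 h drug exposure at 37 degree C, CellTiter-Glo.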
# [7] = qHTS assay to identify small molecule inhibitors of chordoma cells - UCH-2 (AID 1259356); note: series mostly up to about 46 µM
# [8] = Identifying Small Molecule Inhibitors of Pancreatic Cancer Stem Cells (Panc1, Spheroid) (AID 1259359);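 note: potency is the fitted concentration of half-maximal effect; compound exposure lasted 48 h before reading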
# Summary of the method: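 Cytotoxicity read by CellTiter-Glo luminescence after 48 h compound exposure at 37C; percent activity scaled between DMSO-treated cells and cell-free wells. Spheroid formats used cells pre-formed 14 days in stem cell media on hydrogel.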
# [9] = Identifying Small Molecule Inhibitors of Pancreatic Cancer Stem Cells (SN12C, Spheroid) (AID 1259360); settings: Potency: SN12C spheroid viability; note: potency is the fitted concentration of half-maximal effect
# Summary of the method: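 Pre-formed 14-day tumor spheroids or adherent cells dosed and incubated 48 h, 37C, 5% CO2. Viability assessed by CellTiter-Glo.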
# [10] = Identifying Small Molecule Inhibitors of Pancreatic Cancer Stem Cells (A278, Adherent) (AID 1259361); note: nearly all actives have a fitted effect of over 35% in size
# Summary of the method: (§2)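 Luminescent ATP readout (CellTiter-Glo) quantifies surviving cells after a 48 h drug incubation. Normalization uses DMSO wells as no inhibition and media-only wells as full inhibition; bortezomib served as positive control.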
# [11] = Identifying Small Molecule Inhibitors of Pancreatic Cancer Stem Cells (Panc1, Adherent) (AID 1259362); settings: Potency: viability; note: potency is the fitted concentration of half-maximal effect
# Summary of the method: as §2
# [12] = Natriuretic polypeptide receptor (hNpr1) antagonism - Pilot counterscreen GloSensor control cell line (AID 1347045; calls by dose curve; note: series mostly up to about 38 µM)
# Summary of the method: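 HEK293 cells carrying the GloSensor cGMP sensor (GIP/pGS-40F) were loaded with 2% GloSensor reagent for 2 h, exposed to compounds for 30 min, and then stimulated with 50 uM sodium nitroprusside for 20 min at room temperature.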
# [13] = biological target: Atrial natriuretic peptide receptor 1 (Homo sapiens) (UniProt P16066); assay: Natriuretic polypeptide receptor (hNpr1) antagonism - Pilot screen (AID 1347049; calls by dose curve;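 note: agonist-evoked cGMP luminescence read 20 min after hNppA addition; potency is the fitted concentration of half-maximal effect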)
# Summary of the method: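 HEK293 cells co-expressing hNpr1 and the GloSensor pGS-40F cGMP luciferase sensor were preloaded with 2% GloSensor reagent for 2 h. Compounds were added for 30 min at room temperature, then cells were stimulated with 0.1 nM hNppA for 20 min before luminescence readout.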
# [14] = biological target: T1, Tyrosine-protein phosphatase non-receptor type substrate 1 (Homo sapiens) + Leukocyte surface antigen CD47 (Homo sapiens) (UniProt P78324+Q08722); assay: CD47-SIRPalpha protein protein interaction - LANCE assay qHTS validation (AID 1347057; active = well fitted curve in the direction sought with a large enough effect in the signal ratio, with a control signal flat, not every such curve was filed as active; the % refers to the signal ratio; note: series mostly up to about 38 µM)
# Summary of the method: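 First, His-tagged CD47 and Eu-labelled anti-His antibody met the compound for 30 min; next, site-specifically biotinylated SIRPalpha was added for 30 min; finally streptavidin-APC was added before reading the TR-FRET ratio.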
# [15] = biological target: T1, Tyrosine-protein phosphatase non-receptor type substrate 1 (Homo sapiens) + Leukocyte surface antigen CD47 (Homo sapiens); assay: CD47-SIRPalpha protein protein interaction - HTRF assay qHTS validation (AID 1347058; active = well fitted curve in the direction sought with a large enough effect in the signal ratio, not every such curve was filed as active; the % refers to the signal ratio;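 note: recombinant soluble extracellular CD47 with His tag and biotinylated SIRPalpha domains; series mostly up to about 38 µM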)
# Summary of the method: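 TR-FRET read (Ch1/Ch2 ratio) of soluble extracellular CD47 and Avi-biotinylated SIRPalpha domains in PBS pH 7.4 with 0.05% IGEPAL; 7-point compound titration. Sequential 30 min room-temperature steps; non-biotinylated SIRPalpha as control inhibitor.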
# [16] = Identifying Small Molecule Inhibitors of Pancreatic Cancer Stem Cells (SN12C, Adherent) (AID 1259358);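 note: cell survival measured after 48 h of compound exposure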; note: potency is the fitted concentration of half-maximal effect
# Summary of the method: as §2
# [17] = NS1 protein of Zika virus - qHTS assay to identify small molecule inhibitors in human HEK 293 cells (AID 1347053); note: nearly all actives have a fitted effect of over 55% in size; note: potency is the fitted concentration of half-maximal effect
# Summary of the method: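 Following 20 h seeding, HEK 293 cells took compound, then 1 h later ZIKV MR766 (MOI = 0.5). Incubation ran 24 h at 37 C before TR-FRET detection of NS1; a drop in signal indicates inhibition.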
# [18] = P-glycoprotein substrates identified in KB-3-1 adenocarcinoma cell line, qHTS therapeutic library screen (AID 1346986); note: nearly all actives have a fitted effect of over 60% in size;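 note: potency is the fitted concentration of half-maximal effect; potency is for cytotoxicity meaning loss of cell viability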
# Summary of the method: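 KB-3-1 parental cells and P-gp-overexpressing KB-8-5-11 (colchicine omitted during assay) plated at 500 cells/well, dosed in dose-response, incubated 72 h at 37 degree C. CellTiter-Glo luminescence read; KB-8-5-11 also tested with tariquidar.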
# T1 sequence (P78324 whole entry, looked up): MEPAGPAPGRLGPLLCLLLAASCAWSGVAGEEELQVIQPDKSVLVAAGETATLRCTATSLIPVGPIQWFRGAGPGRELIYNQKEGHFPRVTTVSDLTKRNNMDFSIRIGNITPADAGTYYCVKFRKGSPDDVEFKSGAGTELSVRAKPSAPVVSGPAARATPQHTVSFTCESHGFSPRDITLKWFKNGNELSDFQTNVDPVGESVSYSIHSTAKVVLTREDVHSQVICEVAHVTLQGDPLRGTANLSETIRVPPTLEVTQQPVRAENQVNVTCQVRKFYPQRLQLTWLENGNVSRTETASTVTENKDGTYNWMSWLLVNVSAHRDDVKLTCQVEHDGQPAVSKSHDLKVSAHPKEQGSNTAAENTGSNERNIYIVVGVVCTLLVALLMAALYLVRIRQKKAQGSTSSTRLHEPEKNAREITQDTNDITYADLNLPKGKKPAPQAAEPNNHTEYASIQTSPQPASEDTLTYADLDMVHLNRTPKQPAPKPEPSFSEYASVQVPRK
# T1 sequence (Q08722 whole entry, looked up): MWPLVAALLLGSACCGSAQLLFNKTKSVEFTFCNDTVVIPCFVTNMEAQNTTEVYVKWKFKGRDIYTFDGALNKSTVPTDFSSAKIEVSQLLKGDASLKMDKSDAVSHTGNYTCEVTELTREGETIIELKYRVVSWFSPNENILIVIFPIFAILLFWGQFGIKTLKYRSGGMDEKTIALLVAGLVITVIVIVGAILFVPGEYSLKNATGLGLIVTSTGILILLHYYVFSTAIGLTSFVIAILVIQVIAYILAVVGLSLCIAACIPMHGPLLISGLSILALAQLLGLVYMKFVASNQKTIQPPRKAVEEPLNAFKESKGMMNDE
# Sequence of Atrial natriuretic peptide receptor 1 (Homo sapiens) (P16066 whole entry, looked up): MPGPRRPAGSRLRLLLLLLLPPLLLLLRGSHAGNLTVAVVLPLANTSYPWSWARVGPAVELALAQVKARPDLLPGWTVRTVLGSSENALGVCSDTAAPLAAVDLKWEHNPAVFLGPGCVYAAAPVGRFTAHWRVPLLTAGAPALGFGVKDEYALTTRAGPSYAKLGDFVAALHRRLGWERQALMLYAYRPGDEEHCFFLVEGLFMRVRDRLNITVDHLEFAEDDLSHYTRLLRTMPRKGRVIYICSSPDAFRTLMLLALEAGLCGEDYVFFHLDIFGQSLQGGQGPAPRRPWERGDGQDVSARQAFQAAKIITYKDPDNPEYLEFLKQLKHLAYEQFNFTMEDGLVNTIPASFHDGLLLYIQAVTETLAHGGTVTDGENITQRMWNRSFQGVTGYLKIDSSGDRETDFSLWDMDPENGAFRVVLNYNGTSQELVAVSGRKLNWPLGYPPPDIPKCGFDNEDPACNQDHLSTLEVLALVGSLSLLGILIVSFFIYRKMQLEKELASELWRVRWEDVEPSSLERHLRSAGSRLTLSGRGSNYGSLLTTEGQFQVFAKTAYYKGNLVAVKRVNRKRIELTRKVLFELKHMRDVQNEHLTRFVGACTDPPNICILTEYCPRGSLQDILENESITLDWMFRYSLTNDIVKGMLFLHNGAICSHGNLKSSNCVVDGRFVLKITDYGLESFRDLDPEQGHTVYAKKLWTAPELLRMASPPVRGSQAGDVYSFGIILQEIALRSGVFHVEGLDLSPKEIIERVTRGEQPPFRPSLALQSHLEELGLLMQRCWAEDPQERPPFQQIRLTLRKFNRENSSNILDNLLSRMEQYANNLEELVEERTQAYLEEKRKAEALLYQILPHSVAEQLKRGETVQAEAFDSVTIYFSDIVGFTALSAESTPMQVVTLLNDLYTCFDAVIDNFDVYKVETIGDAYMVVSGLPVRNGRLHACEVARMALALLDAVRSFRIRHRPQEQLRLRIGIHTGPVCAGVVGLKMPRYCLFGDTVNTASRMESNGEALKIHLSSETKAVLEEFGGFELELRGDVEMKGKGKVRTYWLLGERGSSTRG
structure (smiles),measurement,setting,value
CNC(=O)c1nn(C)c2c1C(C)(C)Cc1cnc(Nc3ccc(N4CCN(C)CC4)cc3)nc1-2,Potency,[1],inactive
same,Potency,[2],1.66 µM (active)
same,Potency,[3],1.87 µM (active)
same,Potency,[4],2.96 µM (active)
same,Potency,[5],2.35 µM (active)
same,Potency,[6],2.35 µM (active) and 1.46 µM (active)
COc1cc(C)c(Sc2cnc(NC(=O)c3ccc(CNC(C)C(C)C)cc3)s2)cc1C(=O)N1CCN(C(C)=O)CC1 (stereo not given),Potency,[1],inactive
same,Potency,[2],14.8 µM (active)
same,Potency,[3],18.7 µM (active)
same,Potency,[4],3.72 µM (active)
same,Potency,[5],5.9 µM (active)
same,Potency,[6],inactive
COC(=O)C1=C(C)NC(C)=C(C(=O)OCCN2CCN(C(c3ccccc3)c3ccccc3)CC2)C1c1cccc([N+](=O)[O-])c1 (stereo not given),outcome,[7],inactive
CN1CC[C@@H](c2c(O)cc(O)c3c(=O)cc(-c4ccccc4Cl)oc23)[C@@H](O)C1,Potency,[8],0.132 µM (active)
same,Potency,[9],0.118 µM (active)
COC(=O)[C@]12CCC(C)(C)C[C@@H]1[C@@H]1C(=O)C=C3[C@@]4(C)C=C(C#N)C(=O)C(C)(C)[C@@H]4CC[C@@]3(C)[C@]1(C)CC2,Potency,[8],1.18 µM (active)
same,Potency,[9],2.35 µM (active)
same,IC50 (viability decrease),[10],1.05 µM (active)
same,Potency,[11],2.96 µM (active)
O=c1c2ccccc2nc2n1CCc1c-2[nH]c2ccccc12,outcome,[12],inactive
same,Potency,[13],1.51 µM (active)
same,outcome,[14],inactive
same,outcome,[15],inactive
CC(C)c1ccccc1Cc1cc(C(=O)Nc2ccc(S(=O)(=O)c3ccccc3C(C)(C)C)cc2)c(O)c(O)c1O,Potency,[1],inactive
same,Potency,[2],7.43 µM (active)
same,Potency,[3],7.43 µM (active)
same,Potency,[5],8.33 µM (active)
same,Potency,[16],inactive
same,Potency,[9],inactive
same,Potency,[6],9.35 µM (active)
COc1ccc(CC2SC(=O)NC2=O)cc1C(=O)NCc1ccc(C(F)(F)F)cc1 (stereo not given),Potency,[1],inactive
same,Potency,[2],inactive
same,Potency,[3],inactive
same,Potency,[5],inactive
same,Potency,[16],inactive
same,Potency,[9],inactive
same,IC50 (viability decrease),[10],inactive
same,Potency,[6],inactive
same,Potency,[17],inactive
Cn1c(CNc2ccc(C(=N)N)cc2)nc2cc(C(=O)N(CCC(=O)O)c3ccccn3)ccc21,Potency,[1],inactive
same,Potency,[2],inactive
same,Potency,[3],inactive
same,Potency,[4],inactive
same,Potency,[18],inactive
same,Potency,[6],inactive
Cc1ccc(-c2ncn(-c3ccc(Nc4nccc(-c5cccc(N6CCOCC6)c5)n4)cc3)n2)cn1,Potency,[1],inactive
same,Potency,[2],0.0743 µM (active)
same,Potency,[3],0.118 µM (active)
same,Potency,[4],0.0935 µM (active)
same,Potency,[16],0.059 µM (active)
same,Potency,[9],0.059 µM (active)
same,IC50 (viability decrease),[10],0.0743 µM (active)
same,Potency,[6],1.05 µM (active)
O=C(C=Cc1cccc(S(=O)(=O)Nc2ccccc2)c1)NO,Potency,[1],inactive
same,Potency,[2],2.15 µM (active)
same,Potency,[3],2.7 µM (active)
same,Potency,[4],1.52 µM (active)
same,Potency,[16],20.9 µM (active)
same,IC50 (viability decrease),[10],4.69 µM (active)
same,Potency,[6],10.8 µM (active)
CCC1=C[C@@H]2CN(C1)Cc1c([nH]c3ccccc13)[C@@](C(=O)OC)(c1cc3c(cc1OC)N(C)[C@@H]1[C@@](O)(C(=O)OC)[C@H](OC(C)=O)[C@]4(CC)C=CCN5CC[C@]31[C@@H]54)C2,Potency,[1],inactive
same,Potency,[2],0.0148 µM (active)
same,Potency,[3],0.166 µM (active)
same,Potency,[5],inactive
same,outcome,[7],inactive
same,Potency,[17],4.18 µM (active)
COc1cc(C(=O)N2CCC(N3CCN(C)CC3)CC2)ccc1Nc1ncc2c(n1)N(C)c1ccccc1C(=O)N2C,Potency,[1],inactive
same,Potency,[2],13.2 µM (active)
same,Potency,[3],4.69 µM (active)
same,Potency,[5],4.18 µM (active)
Cc1cc(Nc2ncnc3ccc(-c4ccc(CNCCS(C)(=O)=O)o4)cc23)ccc1Oc1ccn2ncnc2c1,Potency,[1],inactive
same,Potency,[2],18.7 µM (active)
same,Potency,[3],14.8 µM (active)
same,Potency,[4],16.6 µM (active)
same,Potency,[6],inactive
same,Potency,[17],inactive
CC(C)(C)c1cc(NC(=O)Nc2ccc(-c3cn4c(n3)sc3cc(OCCN5CCOCC5)ccc34)cc2)no1,Potency,[1],inactive
same,Potency,[2],inactive
same,Potency,[3],inactive
same,Potency,[4],inactive
same,Potency,[16],inactive
same,Potency,[6],inactive
same,Potency,[17],inactive
COc1cc2nccc(Oc3ccc(NC(=O)C4(C(=O)Nc5ccc(F)cc5)CC4)cc3)c2cc1OC,Potency,[1],inactive
same,Potency,[2],1.32 µM (active)
same,Potency,[3],2.35 µM (active)
same,Potency,[4],1.05 µM (active)
same,Potency,[6],16.6 µM (active) and 9.2 µM (active)
CCNC(=O)Nc1ccc2ncc(Nc3ccc(C)cc3)nc2n1,Potency,[1],inactive
same,Potency,[2],0.332 µM (active)
same,Potency,[3],2.96 µM (active)
same,Potency,[4],2.96 µM (active)
same,Potency,[18],inactive
same,Potency,[6],inactive
CNc1nccc(-c2cccnc2Oc2cc(C(=O)Nc3cccc(C(F)(F)F)c3)ccc2C)n1,Potency,[1],inactive
same,Potency,[2],4.18 µM (active)
same,Potency,[3],16.6 µM (active)
same,Potency,[4],18.7 µM (active)
same,Potency,[9],18.7 µM (active)
same,Potency,[18],inactive
same,Potency,[6],inactive and 16.4 µM (active)
Cc1c(NC(=O)OC[C@@H]2COCCN2)cn2ncnc(Nc3ccc4c(cnn4Cc4cccc(F)c4)c3)c12,Potency,[1],inactive
same,Potency,[2],0.166 µM (active)
same,Potency,[3],1.05 µM (active)
same,Potency,[5],0.935 µM (active)
Nc1nc(-c2nn(Cc3ccccc3F)c3ncccc23)nc(N)c1N1CCOCC1,Potency,[1],inactive
same,Potency,[2],inactive
same,Potency,[3],inactive
same,Potency,[4],inactive
same,Potency,[16],inactive
same,Potency,[9],inactive
same,Potency,[6],inactive
same,Potency,[17],inactive
O=C(O)C1(Cc2cccc(Nc3nccs3)n2)CCC(Oc2cccc(Cl)c2F)CC1 (stereo not given),Potency,[1],inactive
same,Potency,[2],4.69 µM (active)
same,Potency,[3],1.66 µM (active)
same,Potency,[4],0.743 µM (active)
same,Potency,[18],0.517 µM (active)
same,Potency,[6],0.411 µM (active)
same,Potency,[17],inactive
